The results in this text go back to PubChem BioAssay (NCATS).

Structures are written as SMILES. Several values for one entry are separate records, joined by “and”; a condition that tells them apart may be missing. Equal values may be shown once.

This experiment is described as follows: qHTS drug screen for cell cycle checkpoint inhibitors in PARPi-resistant BRCA-mutant ovarian cancer cell lines. (AID 1963452). The following applies: PEO1/OlaR viability, CellTiter-Glo luminescence, 96 h; measured here: PEO4 Z-AUC; stronger effect = lower value. The method, boiled down:
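PEO1, PEO4 and PEO1/OlaR ovarian cancer cells, 600 per well, exposed 96 h at 37C to a dilution series. Viability read by CellTiter-Glo luminescence, normalized to DMSO and empty wells; activity summarized as Z-AUC.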
Turning to `CCOc1ccc(Cc2cc([C@@H]3O[C@H](CO)[C@@H](O)[C@H](O)[C@H]3O)ccc2Cl)cc1`, the Z-AUC was 1.52.

`COC(=O)[C@H]1[C@@H](O)[C@@]2(O)c3c(OC)cc(O[C@@H]4O[C@@H]([C@@H](O)CO)CO[C@H]4OC)cc3O[C@@]2(c2ccc(OC)cc2)[C@@H]1c1ccccc1`: the Z-AUC was 0.648.

Regarding `O=C(NCc1ccc(S(=O)(=O)c2cccc(C(F)(F)F)c2)cc1)c1cnc2[nH]ncc2c1`, the Z-AUC was -2.28.

Consider `COC[C@@H](c1ccc(C(F)(F)F)cc1)N1CCN(C2(C)CCN(C(=O)c3c(C)ncnc3C)CC2)C[C@@H]1C`, for which the Z-AUC was found to be 0.78.

Consider `Cc1c(F)cccc1NC(=O)Nc1ccc(Cl)c(S(=O)(=O)[C@H]2CCCNC2)c1O`, for which the Z-AUC turned out to be 1.41.

For the molecule `Cc1ccc(-c2nc(N)nc3c2nnn3Cc2cccc(CO[C@H]3CCOC3)n2)o1`, the Z-AUC is -1.11.

For the molecule `CCNC(=O)Nc1ccc(Oc2ncnc(N)c2/C=N/OC)cc1Cl`, the Z-AUC amounted to 1.49.

Regarding `COc1cccc(-c2c(C)n(Cc3c(F)cccc3C(F)(F)F)c(=O)n(C[C@H](NCCCC(=O)O)c3ccccc3)c2=O)c1F`, the Z-AUC is 0.863 and 0.647.

For `C=CC(=O)N1CCC(CNc2ncnc(N)c2-c2ccc(Oc3ccccc3)cc2)CC1`, the Z-AUC came to 1.23.

As to `O=C1CC[C@H](N2Cc3c(OCc4ccc(CN5CCOCC5)cc4)cccc3C2=O)C(=O)N1`, the Z-AUC turned out to be 1.23.

As for `C[C@@H]1C(=O)OC2[C@H](O)[C@]34[C@H]5C[C@@H](C(C)(C)C)[C@]36[C@@H](OC(=O)[C@@H]6O)O[C@@]4(C(=O)O5)[C@]21O` (some centres not stated), the Z-AUC was 0.917.

Consider `O=C(Nc1nccs1)C(c1cc(F)ccc1O)N1Cc2ccccc2C1=O` (configuration not stated), for which the Z-AUC is -0.75.
